# Out of some 340,000 compounds screened, about 800 (0.24%) were called active.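 Rule for the calls: active = activation above the mean over all tested compounds plus 3 SD (cut at about 30% in these data); inactive = the rest.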 Shown is part of a subset that was picked to be rich in actives.
# Biological target: Troponin I, cardiac muscle (Homo sapiens) + Troponin T, cardiac muscle (Homo sapiens) + Troponin C, slow skeletal and cardiac muscles (Homo sapiens) (UniProt P19429+P45379+P63316)
# Assay: calcium sensitizers of cardiac thin filaments – biochemical, IANBD-TnC fluorescence, EC20 calcium, primary screen (AID 493008);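 note: rise in fluorescence read as greater calcium sensitivity of cardiac thin filaments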
# Details: IANBD-labeled TnC RTF fluorescence at EC20 calcium; at 7.2 µM; hits give high values; 0% EC20 calcium, 100% full calcium
row,SMILES,activation
1,COc1ccc(N2CC(C(=O)N[C@@H](C)C(=O)N3CCCCC3)CC2=O)cc1 (some centres undefined),2.39% (inactive)
2,O=C(c1cc(-c2ccc(O)cc2)on1)N1CCCc2ccccc21,6.06% (inactive)
3,COc1ccc(C(=O)COC(=O)C(O)c2ccccc2)c(OC)c1 (centres undefined),3.19% (inactive)
4,CC1(C)CN(c2ccc(-c3ccnc4ncnn34)cc2)C1=O,2.76% (inactive)
5,COc1ccc(C2C(C#N)=C(N)Oc3cc(N)ccc32)cc1OC (centres undefined),2.36% (inactive)
6,O=S(=O)(Nc1cccc(Oc2ccc(Cl)cc2)n1)c1ccc(F)cc1,-5.16% (inactive)
7,S=C(Nc1ccccc1)Nc1ccc2ccccc2c1,-10.4% (inactive)
8,Cc1cc(-c2n[nH]c(=S)n2/N=C/C(Br)=C/c2ccccc2)n[nH]1,0.67% (inactive)
9,C=CCOc1ccc(/C=C2\SC(=S)N(CCC(=O)O)C2=O)cc1,1.79% (inactive)
10,CCc1ccc2ncc(C(=O)c3ccccc3)c(N3CCOCC3)c2c1,6.46% (inactive)
11,CCOc1nc(OCC)nc(-n2cc(-c3ccccc3)nn2)n1,-0.01% (inactive)
12,CCOC(=O)/C(C#N)=C/c1ccc(N2CCN(Cc3ccccc3)CC2)cc1,42.2% (active)
13,O=C(NCCc1c[nH]c2ccccc12)C1CCN(Cc2ccc(Br)cc2)CC1,-15.1% (inactive)
14,CC(C)CC(CCc1ccccc1)OS(N)(=O)=O (centres undefined),-4.63% (inactive)
15,CCN(CC)CCn1c2ccc(Cl)cc2c2nc(C)sc21,1.89% (inactive)
16,CC1CCCN(S(=O)(=O)c2ccc(-c3ccc(=O)[nH]n3)o2)C1 (centres undefined),0.69% (inactive)
17,CCCc1cc(=O)[nH]c(SCC(=O)Nc2ccc(S(=O)(=O)N3CCCC3)cc2)n1,-0.74% (inactive)
18,C[C@H](NC(=O)c1[nH]cnc1C(=O)Nc1nccs1)c1ccccc1,-1.35% (inactive)
19,COc1ccccc1-n1nnnc1S(=O)(=O)Cc1ccc(Cl)cc1,-4.59% (inactive)
20,CCCNC(=O)C(=O)Nc1cc2c3c(c1)CCC(=O)N3CCC2,-3.33% (inactive)

row,SMILES,activation
1,N#C/C(=C\C1=C(N2CCOCC2)C(=C\c2ccccc2)/CC1)C(=O)Nc1ccccc1F,11.9% (inactive)
2,CCOc1ccc(OCC(=O)OC(C)C(=O)NC2CCCCC2C)cc1 (centres undefined),0.95% (inactive)
3,O=C(CCS(=O)(=O)Cc1ccccc1F)NCCCN1CCCCC1,5.59% (inactive)
4,COc1ccc(-c2cc(C(=O)N3CCN(c4ccc(F)cc4)CC3)no2)cc1,-6.29% (inactive)
5,O=c1cc(N2CCCCC2)c(-c2ccccc2)nn1Cc1cccc(F)c1,-0.45% (inactive)
6,S=C(Nc1ccc2c(c1)OCO2)N1CCCC1,8.04% (inactive)
7,Cc1ccc(/C=C2/SC(=S)N(CCC(=O)NCCCN3CCOCC3)C2=O)cc1,2.69% (inactive)
8,Cc1ccc(C(=O)O)c(NC=O)c1OCc1ccccc1,-0.38% (inactive)
9,CCN1/C(=C\c2ccc3ccccc3[n+]2CC)Sc2cc(C)ccc21,38.1% (active)
10,CC(C)c1nnc(NC(=O)CCC(=O)N2CCN(c3cccc(Cl)c3)CC2)s1,-4.73% (inactive)
11,CSCC[C@H](NC(=O)NCc1cccs1)C(=O)O,4.37% (inactive)
12,COc1ncnc2c1N=C1CC(C)(C)CC(N)=C1S2,30.1% (active)
13,NC(=O)c1ccc(NC(=O)COC(=O)c2c3c(nc4ccccc24)/C(=C\c2ccc4c(c2)OCO4)CCC3)cc1,514% (active)
14,CN(O)C(=S)c1ccccc1,-1.46% (inactive)
15,CC(C)OC(=O)C(C#N)c1nc2ccccc2nc1N1CCN(Cc2ccccc2)CC1 (centres undefined),-2.43% (inactive)
16,CCOC(=O)c1ccccc1OC(=O)Oc1ccccc1C(=O)OCC,0.28% (inactive)
17,CC1(C)CC(=O)C/C(=N\NC(=O)c2cccs2)C1,9.93% (inactive)
18,COc1ccc(OC)c(NC(=O)c2ccc3c(c2)C(=O)N(c2ccc(OC(C)=O)cc2)C3=O)c1,1.02% (inactive)
19,CC1CCCCC12NC(=O)N(CC(=O)OCc1c(F)cccc1Cl)C2=O (centres undefined),-6.16% (inactive)
20,COc1ccc(/C=C/C(=O)OCC(=O)NC2CCCCCC2)cc1OC,-4.52% (inactive)

row,SMILES,activation
1,O=C(/C=C(O)/C=C/c1ccc(O)cc1)/C=C/c1ccc(O)cc1,40.2% (active)
2,CCOC(=O)c1ccccc1CN1C(=O)c2ccccc2S1(=O)=O,6.29% (inactive)
3,CN1C(=O)c2cccc3c(N)ccc(c23)C1=O,1160% (active)
4,CC1(C)OC(=O)C(=CSc2ccc(C(C)(C)C)cc2)C(=O)O1,-0.02% (inactive)
5,O=C(COC(=O)c1ccncc1)Nc1ccc2c(c1)OCO2,-5.52% (inactive)
6,CN(CCc1ccccc1)C(=O)c1cccc(NC(=O)Cc2cccc(NC(=O)C3CCCN(C(=O)CCc4ccccc4)C3)c2)c1 (centres undefined),-0.28% (inactive)
7,CCOc1ccc(C2c3[nH]c4ccccc4c3CCN2Cc2cccn2-c2ncccn2)cc1 (centres undefined),1.17% (inactive)
8,O=C(Nc1cccc(F)c1)c1coc(=O)c(Br)c1,2.96% (inactive)
9,COc1ccc(CNCCCO)cc1OC,2.52% (inactive)
10,N#C/C(=C/c1ccc(N2CCCCC2)o1)C(=O)NCCc1c[nH]c2ccccc12,98.5% (active)
11,CSC1=NCCN1C(=O)Cc1cccc2ccccc12,-2.5% (inactive)
12,COc1ccc(NC(C(=O)Nc2cccc(C(C)=O)c2)c2ccccc2)cc1 (centres undefined),2.77% (inactive)
13,CCCN(CCC)c1nc2c(C)cccn2c(=O)c1/C=C1/SC(=S)N(Cc2ccco2)C1=O,34% (active)
14,COc1ccc(C2c3ccc(O)cc3Oc3ncn(CCCO)c(=N)c32)cc1OC (centres undefined),91.1% (active)
15,COc1ccc(N2CCN(S(=O)(=O)c3ccc4c(c3)NC(=O)C(C)C(=O)N4)CC2)cc1 (centres undefined),-1.46% (inactive)
16,CCCN(CCC)C(=O)C1c2ccccc2Oc2ccccc21,98.3% (active)
17,CCOc1cc(-c2cc(-c3ccc(NC(C)=O)cc3)nc(N)c2C#N)ccc1O,-2.6% (inactive)
18,CCCN(CCC)S(=O)(=O)c1ccc(C(=O)N2CC3CCC(CC3)C2)cc1,-0.05% (inactive)
19,CCN(CC)c1ccc(C(=O)Nn2c(C)nc3ccccc3c2=O)cc1,8.65% (inactive)

# — PubChem BioAssay AID493008 (The Scripps Research Institute Molecular Screening Center, 2010)
